HIF-2a block: blocks HIF-2a reporter activity; 786-0 RCC cells HIF-2a reporter, luciferase luminescence, overnight; inhibition, % at 18.8 µM; 360,000 tested, 0.72% active;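 active = inhibition of the luminescence signal of 40% or more relative to plate controls, in a single-dose primary screen at 18.75 µM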
TRAIL sens C8: sensitizes caspase-8 expressing cells to TRAIL. inhibition (viability loss, TRAIL sensitization), % at 10 µM. 360,000 tested, 1% active. NB7+C8 cells + TRAIL, ATPlite viability luminescence;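 active = compounds causing at least 50% loss of cell viability in the single-dose screen, relative to plate controls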
HSP90 refold inh: HSP90 refolding inhibition in rabbit reticulocyte lysate; inhibition, % at 5.6 µM; 290,000 tested, 0.91% active; luciferase refolding luminescence, 3 h; AID 1789;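 active = inhibition above the screen-wide mean plus 3 SD, computed separately per campaign, cut at about 16% in these data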;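 note: inhibitors lower the luminescence because luciferase stays unfolded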
TROY signal inh: blocks TROY-dependent signaling in reporter cells; 360,000 tested, 0.98% active; Q293 LMP1-TROYcd NF-kB luciferase reporter, 4 h; inhibition, % at 10 µM; AID 1347056;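 active = compounds whose plate-normalised and pattern-corrected inhibition of the luciferase reporter signal at the single screening dose is 50% or more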
TWEAK Fn14 block: blocks TWEAK-Fn14 interaction in a reporter cell assay; 360,000 tested, 2% active; inhibition, % at 10 µM; TWEAK-stimulated Fn14 reporter cells, luciferase luminescence, 8 h; AID 1159606; in the data active = inhibition above about 50%
aSyn UTR inh: MLPCN primary screen, SNCA 5' untranslated region | alpha-synuclein 5'UTR reporter, inhibitor activity | inhibition, % (tested at 7.5 µM) | 300,000 tested, 0.82% active; in the data active = inhibition above about 60%;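 note: H4 neuroglioblastoma cells stably carrying SNCA 5'UTR luciferase fusion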
Hits are given with their value; 0 = inactive; - = not tested or not shown. A selection: hits, their analogues and other compounds. The true share with any hit is near 3.9%.

SMILES	HIF-2a block	TRAIL sens C8	HSP90 refold inh	TROY signal inh	TWEAK Fn14 block	aSyn UTR inh
C[C@H]1CN([C@@H](C)CO)S(=O)(=O)c2ccc(Br)cc2O[C@H]1CN(C)C(=O)c1cccnc1	0	0	-	0	0	-
Cc1ccc(S(=O)(=O)N2C[C@H]3C(=O)C[C@@H]4C(=O)N(c5ccccc5)C(=O)[C@@H]4[C@@H]3C[C@H]2c2cccs2)cc1	0	0	-	0	0	-
NC(=O)C1CC2(C1)CC(C(N)=O)C2 (stereo not drawn)	0	0	-	0	0	-
CC(C)(CN1CCCN(CC(C)(C)C(=O)O)C1=O)C(=O)O	0	0	-	0	0	-
CCOC(=O)C1=C[C@@H](c2ccccc2)N(S(=O)(=O)c2ccc(C)cc2)[C@H]1c1ccc(OC)cc1	0	0	-	0	0	-
NC(Cc1ccc(C(F)(F)F)cc1)c1csc(Nc2ccc(C(=O)c3ccccc3)cc2)n1 (stereo not drawn)	0	0	-	0	0	-
Oc1ccccc1C1SC(c2ccccc2O)SC(c2ccccc2O)S1 (stereo not drawn)	0	0	-	81	51	-
Cc1cc(C)nc(SCc2ccc(C(=O)N/N=C/c3cccc(O)c3O)cc2)n1	0	0	0	0	0	70.1
COc1cc(/C=N/NC(=O)COc2cc(C)cc(C)c2)ccc1OS(=O)(=O)c1ccc(C)cc1	0	0	0	0	62	0
Cc1cc(=O)n2[nH]c(-c3ccccc3)cc2n1	0	0	0	0	0	0
O=C(c1ccccc1F)N1CCN(c2ccc([N+](=O)[O-])c(NCc3cccnc3)c2)CC1	0	0	0	0	72	0
CCOc1ccc(N/C=C/C(=O)c2ccccc2)c([N+](=O)[O-])c1	0	91	0	0	86	87
COc1ccc(C(=O)Nn2c(C)nc3ccccc3c2=O)cc1	0	0	0	0	0	0
COc1ccc(-c2[nH]ncc2CNC(C)c2cn(C)nc2C)c(F)c1 (stereo not drawn)	0	0	0	0	65	0
COc1ccc(C(O)C2c3c(cc4c(c3OC)OCO4)CCN2C)c(CO)c1OC (stereo not drawn)	0	0	-	0	0	-
O=C1NC[C@H](Cc2ccccc2)N(C[C@H]2CCCN2C[C@H](Cc2ccc(O)cc2)N2C[C@H](Cc3ccc(O)cc3)N(CC3CCCCCC3)C(=O)C2=O)C1=O	0	0	-	0	0	-
O=c1ccn([C@@H]2O[C@H](CNCc3cccc4c3sc3ccccc34)[C@@H](O)[C@H]2O)c(=O)[nH]1	0	0	-	0	0	-
Cc1cccc2sc(NC(=O)c3ccc(OCC4CCCO4)cc3)nc12 (stereo not drawn)	0	0	0	0	85	0
CN(C)c1ccc(C=c2c3ccccc3n3c2c2c([n+]3C)CCCC2)cc1	93	0	-	0	63	-
COc1ccc(N(CC(=O)Nc2ccc3c(c2)OCCO3)S(C)(=O)=O)c(OC)c1	0	0	0	0	62	0
Cc1ccc(NS(=O)(=O)c2cc(C(=O)N(C)C3CCN(C)CC3)ccc2Cl)cc1Cl	0	0	-	0	0	-
CCc1ccc(CNC(=O)C2CCCN(c3nnc(C)c4c(C)n(-c5ccccc5)nc34)C2)cc1 (stereo not drawn)	0	0	0	0	0	0
COc1ccc([C@H]2N[C@]3(CCCN(Cc4ccc(Br)cc4)C3=O)[C@H]3C(=O)N(C)C(=O)[C@@H]23)cc1	0	0	-	0	0	-
COC(=O)C1=C(C)N(Cc2ccccc2)C(=NCc2cccc(Cl)c2)N[C@H]1c1cccc(F)c1	0	80.8	-	0	0	-
CCCN(CCC)c1ncnc2c1cnn2-c1ccc(OC)cc1	0	0	0	62	53	0
SMILES	HIF-2a block	TRAIL sens C8	HSP90 refold inh	TROY signal inh	TWEAK Fn14 block	aSyn UTR inh
COC(=O)C1=C(C)N(Cc2ccc(C)cc2)C(=O)/C1=C\c1ccc(O)c(OC)c1	0	0	0	0	0	0
Cc1cc(C(=O)COC(=O)c2cccc(NS(C)(=O)=O)c2)c(C)n1CC1CCCO1 (stereo not drawn)	0	58.8	-	75.7	91.6	-
CN(C)c1ccc(/C=C2\CCC/C(=C\c3ccccc3)C2=O)cc1	0	0	0	0	0	0
CN(C)c1ccc(C=c2c3cc([N+](=O)[O-])ccc3n3c2cc(-c2ccccc2)[n+]3C)cc1	75	76	-	0	76	-
O=C(Nc1ccc2c(c1)OCCO2)c1ccc(Br)c(S(=O)(=O)N2CCOCC2)c1	0	0	0	61	82	-
CC(C)N(C(=O)[C@H]1C[C@H](CC(=O)NCC23CC4CC(CC(C4)C2)C3)C(=O)N2CCc3c([nH]c4ccc(Cl)cc34)[C@]12C)C(C)C	0	0	-	0	54	-
Cc1cc(C)n(CC(O)Cn2c3ccccc3c3ccccc32)n1 (stereo not drawn)	0	0	0	0	0	0
CC(C)(C)NC(=O)C1(C)CCC(=O)N1CC(F)(F)F (stereo not drawn)	0	0	-	0	0	-
CCCNC(=O)N[C@H]1CC[C@@H](CCn2cc(-c3cccc(F)c3)nn2)O[C@@H]1CO	0	0	-	-	-	-
CC(OC(=O)c1cc(Br)ccc1O)C(=O)Nc1ccc(S(=O)(=O)N2CCCC2)cc1 (stereo not drawn)	0	0	-	60	60	0
COc1cc(C(=O)Nc2scc(-c3ccc(Br)cc3)c2C(=O)O)cc(OC)c1OC	0	0	0	71.9	0	0
Cc1ccc(S(=O)(=O)N2[C@@H](CO)CO[C@H]2CC(=O)c2ccccc2)cc1	0	0	-	-	-	-
O=C1C(Cl)=C(NC(=O)c2ccccc2)C(=O)C(Cl)=C1NC(=O)c1ccccc1	72	0	71	0	0	0
Oc1ccc(C[C@H]2CN([C@@H](Cc3ccccc3)CN3CCCC3CN3C(=S)NC[C@@H]3Cc3ccccc3)C(=S)N2CC2CCCCC2)cc1 (stereo partly drawn)	0	0	-	0	0	-
CCC(CO)Nc1ncnc2c1cnn2-c1ccc(OC)cc1 (stereo not drawn)	0	0	0	0	54	0
COC(=O)[C@@]12C[C@@H](CC(=O)NCc3ccc(OC)c(OC)c3)C(=O)N(Cc3ccco3)C1=CCC(C)(C)C2	0	0	-	-	-	-
O=C1NC(=S)N/C1=C/c1cccnc1	0	0	0	0	53.4	0
COc1ncnc2c1ncn2CCCNCc1ccccc1	0	0	-	0	0	-
O=C(CN1CCCC1)Nc1ccc(-c2nc3cc(NC(=O)CN4CCCC4)ccc3o2)cc1	0	0	0	52.8	0	0
COc1ccc(N(CC(=O)Nc2ccc3c(c2)OCCO3)S(=O)(=O)c2c(C)noc2C)cc1	0	0	0	0	65	0
CC(C)n1cc2c(N)ncnc2n1	0	0	-	0	0	-
Cc1ccc(Nc2nc(-c3ccccc3)cs2)nc1	0	0	0	0	74.7	0
CCCC(=O)N1CCC1(C)C(=O)Nc1ccc(C)c(C)c1 (stereo not drawn)	0	0	-	0	0	-
COc1ccc(Cl)cc1S(=O)(=O)NC(C)C(=O)NCCN1CCOCC1 (stereo not drawn)	0	0	-	0	0	-
Nc1cccnc1Oc1ccccc1F	0	0	0	68	0	0
CCC(=O)Nc1c(C#N)c2nc3ccccc3nc2n1C1CCCCC1	0	0	0	0	0	0
COC(=O)c1cccc(NC(=O)CCc2ccccc2)c1	0	0	0	0	0	0
Cn1ccc2c(-c3cccc4ccccc34)cc3c(c21)C1CCC3C1 (stereo not drawn)	0	0	-	77	82	-
